The full data set covers some 8,800 targets. This sample favours those with a hit. About 0.5% of all pairs of compound and target were hits.
Key:
Assay in all cases: log2 fold change, soluble protein after heating vs DMSO (PISA); higher = thermal stabilisation; K562 lysate, 10 uM; active = over 0.2 and 3.5 SD of the protein, either way, in both replicates (recomputed)
vemurafenib = compound: CCCS(=O)(=O)Nc1ccc(F)c(C(=O)c2c[nH]c3ncc(-c4ccc(Cl)cc4)cc23)c1F [vemurafenib]
In short: (§1)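 A 30 min treatment with 10 μM compound was applied to crude K562 extract at 1 mg/mL protein in PBS pH 7.4 with 1 mM MgCl2. Heating for 3 min spanned 48°C-58°C, after which aliquots were pooled, adjusted to 0.5% NP-40 at 4°C and spun at 21,000xg for 90 min. TMTpro 16plex LC-MS/MS of the supernatant, with channel sums equalised, gave values recorded as log-two fold change in thermal stability against solvent controls, from duplicates.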

[1] = compound: CCCS(=O)(=O)Nc1ccc(F)c(C(=O)c2c[nH]c3ncc(Cl)cc23)c1F
In short: as §1

barasertib = compound: CCN(CCCOc1ccc2c(Nc3cc(CC(=O)Nc4cccc(F)c4)[nH]n3)ncnc2c1)CCOP(=O)(O)O [barasertib]
In short: as §1

[2] = compound: CC[C@@H]1C(=O)N(C)c2cnc(Nc3ccc(C(=O)NC4CCN(C)CC4)cc3OC)nc2N1C1CCCC1
In short: as §1

volasertib = compound: CC[C@@H]1C(=O)N(C)c2cnc(Nc3ccc(C(=O)N[C@H]4CC[C@H](N5CCN(CC6CC6)CC5)CC4)cc3OC)nc2N1C(C)C [volasertib]
In short: as §1

[3] = compound: CCn1c(C(=O)N(C2CC2)C2CC2)cc2c3c(ncn3C)c(Nc3cc(C)n(C)n3)nc21
In short: as §1

[4] = compound: CCn1cc(-c2ccnc3[nH]c(-c4cccc(CN(C)C)c4)cc23)c(-c2ccc(NC(=O)N(C)C)cc2)n1
In short: as §1

[5] = compound: CN1CCC(CNc2ccc3ncc(-c4cccc(OC(F)(F)F)c4)n3n2)CC1
In short: as §1

saracatinib = compound: CN1CCN(CCOc2cc(OC3CCOCC3)c3c(Nc4c(Cl)ccc5c4OCO5)ncnc3c2)CC1 [saracatinib]
In short: as §1

sotrastaurin = compound: CN1CCN(c2nc(C3=C(c4c[nH]c5ccccc45)C(=O)NC3=O)c3ccccc3n2)CC1 [sotrastaurin]
In short: as §1

alvocidib = compound: CN1CC[C@H](c2c(O)cc(O)c3c(=O)cc(-c4ccccc4Cl)oc23)[C@H](O)C1 [alvocidib]
In short: as §1

Tubastatin A = compound: CN1CCc2c(c3ccccc3n2Cc2ccc(C(=O)NO)cc2)C1 [Tubastatin A]
In short: as §1

[6] = compound: CNC(=O)C1=CC=CC=C1NC2=NC(=NC=C2Cl)NC3=C(C=C(C=C3)N4CCOCC4)OC
In short: as §1

defactinib = compound: CNC(=O)c1ccc(Nc2ncc(C(F)(F)F)c(NCc3nccnc3N(C)S(C)(=O)=O)n2)cc1 [defactinib]
In short: as §1

[7] = compound: CNc1nc(-c2ccc3c(N)n[nH]c3c2)cc(N2C[C@@H](C(=O)NC3CCCCC3)CC[C@H]2C)n1
In short: as §1

encorafenib = compound: COC(=O)N[C@@H](C)CNc1nccc(-c2cn(C(C)C)nc2-c2cc(Cl)cc(NS(C)(=O)=O)c2F)n1 [encorafenib]
In short: as §1

[8] = compound: COC(=O)[C@H](CCSC)NC(=O)C1=C(C=C(C=C1)NC[C@H](CS)N)C2=CC=CC=C2
In short: as §1

alisertib = compound: COc1cc(Nc2ncc3c(n2)-c2ccc(Cl)cc2C(c2c(F)cccc2OC)=NC3)ccc1C(=O)O [alisertib]
In short: as §1

[9] = compound: COc1cc2nc(-c3cc(F)ccc3O)nc(N[C@@H]3CNC[C@H]3C(C)(C)O)c2cc1OC
In short: as §1

gefitinib = compound: COc1cc2ncnc(Nc3ccc(F)c(Cl)c3)c2cc1OCCCN1CCOCC1 [gefitinib]
In short: as §1

Measured: log2 fold change

ELAVL1 isoform 2 (UniProt Q15717)
Chain of UniProt Q15717 (Q15717 whole entry, looked up): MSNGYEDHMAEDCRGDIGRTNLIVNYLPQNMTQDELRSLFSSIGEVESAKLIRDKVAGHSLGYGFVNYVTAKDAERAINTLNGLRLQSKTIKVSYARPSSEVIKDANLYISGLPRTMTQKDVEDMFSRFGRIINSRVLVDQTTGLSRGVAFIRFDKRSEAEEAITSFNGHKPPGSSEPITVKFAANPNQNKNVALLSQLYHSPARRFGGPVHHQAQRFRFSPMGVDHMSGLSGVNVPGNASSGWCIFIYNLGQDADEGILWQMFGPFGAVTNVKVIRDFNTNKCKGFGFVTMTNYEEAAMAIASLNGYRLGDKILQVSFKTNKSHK
inactive: vemurafenib 0.035 | [1] 0.024 | barasertib -0.013 | [2] -0.03 | volasertib -0.029 | [3] 0.035 | [4] 0.013 | [5] -0.083 | saracatinib -0.001 | sotrastaurin 0.024 | alvocidib 0.013 | Tubastatin A -0.187 | [6] 0.05 | defactinib -0.005 | [7] -0.011 | encorafenib 0.018 | [8] 0.166 | alisertib 0.019 | [9] -0.002 | gefitinib 0.048

ERAL1 (UniProt O75616)
Chain of UniProt O75616 (O75616 whole entry, looked up): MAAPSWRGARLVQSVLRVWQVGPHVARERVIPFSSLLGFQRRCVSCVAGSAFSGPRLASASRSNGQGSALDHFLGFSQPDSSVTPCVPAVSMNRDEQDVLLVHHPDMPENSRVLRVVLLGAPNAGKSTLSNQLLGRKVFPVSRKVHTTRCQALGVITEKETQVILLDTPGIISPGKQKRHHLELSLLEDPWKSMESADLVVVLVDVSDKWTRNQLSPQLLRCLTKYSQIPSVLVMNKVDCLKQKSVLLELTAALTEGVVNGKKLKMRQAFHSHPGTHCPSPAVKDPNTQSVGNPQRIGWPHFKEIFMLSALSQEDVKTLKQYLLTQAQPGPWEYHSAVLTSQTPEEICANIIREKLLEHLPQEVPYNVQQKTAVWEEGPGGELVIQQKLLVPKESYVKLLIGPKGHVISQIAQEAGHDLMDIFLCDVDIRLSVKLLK
inactive: vemurafenib -0.058 | [1] -0.016 | barasertib -0.032 | [2] 0.065 | volasertib -0.046 | [3] 0.059 | [4] -0.065 | saracatinib -0.035 | sotrastaurin 0.02 | alvocidib 0.005 | Tubastatin A -0.151 | [6] -0.03 | defactinib 0.027 | [7] -0.015 | encorafenib -0.018 | [8] 0.058 | alisertib -0.008 | [9] 0.016 | gefitinib 0.02
active: [5] -0.359

EXTL2 (UniProt Q9UBQ6)
Chain of UniProt Q9UBQ6 (Q9UBQ6 whole entry, looked up): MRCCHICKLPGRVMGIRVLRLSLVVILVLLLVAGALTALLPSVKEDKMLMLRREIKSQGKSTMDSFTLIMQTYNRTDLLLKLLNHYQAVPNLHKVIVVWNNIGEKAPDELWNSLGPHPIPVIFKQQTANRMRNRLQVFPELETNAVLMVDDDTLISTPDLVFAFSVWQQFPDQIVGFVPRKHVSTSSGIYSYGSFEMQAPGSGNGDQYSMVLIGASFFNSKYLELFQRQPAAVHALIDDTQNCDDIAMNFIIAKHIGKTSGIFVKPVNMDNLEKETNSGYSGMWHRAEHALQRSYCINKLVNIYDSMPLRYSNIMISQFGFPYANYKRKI
inactive: vemurafenib -0.052 | [1] 0.066 | barasertib 0.057 | [2] -0.13 | volasertib 0.019 | [3] 0.03 | [4] -0.198 | [5] 0.078 | saracatinib -0.017 | sotrastaurin -0.026 | alvocidib -0.016 | Tubastatin A 0 | [6] 0.009 | defactinib 0.037 | [7] 0.104 | encorafenib 0.168 | [8] -0.048 | alisertib -0.021 | [9] -0.005 | gefitinib -0.111

FAM98A (UniProt Q8NCA5)
Chain of UniProt Q8NCA5 (Q8NCA5 whole entry, looked up): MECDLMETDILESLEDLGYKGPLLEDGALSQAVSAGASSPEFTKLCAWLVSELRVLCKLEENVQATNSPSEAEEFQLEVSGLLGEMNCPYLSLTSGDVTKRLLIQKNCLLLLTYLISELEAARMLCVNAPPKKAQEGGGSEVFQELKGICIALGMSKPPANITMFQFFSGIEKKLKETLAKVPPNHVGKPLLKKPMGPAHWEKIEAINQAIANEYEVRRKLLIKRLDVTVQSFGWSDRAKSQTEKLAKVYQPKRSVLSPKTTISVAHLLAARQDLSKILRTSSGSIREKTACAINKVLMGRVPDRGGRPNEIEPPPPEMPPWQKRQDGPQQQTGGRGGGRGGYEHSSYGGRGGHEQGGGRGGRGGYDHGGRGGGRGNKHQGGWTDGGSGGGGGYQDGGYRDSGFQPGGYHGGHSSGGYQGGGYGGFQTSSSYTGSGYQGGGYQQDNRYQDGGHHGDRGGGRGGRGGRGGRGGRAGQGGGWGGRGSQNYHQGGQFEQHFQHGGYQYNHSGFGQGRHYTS
inactive: vemurafenib 0.063 | [1] 0.032 | barasertib -0.016 | [2] 0.045 | volasertib -0.029 | [3] -0.005 | [4] 0.088 | [5] -0.08 | saracatinib -0.028 | sotrastaurin 0.017 | alvocidib 0.042 | Tubastatin A -0.04 | [6] 0.028 | defactinib 0.01 | [7] 0.086 | encorafenib -0.004 | [8] 0.025 | alisertib -0.028 | [9] -0.014 | gefitinib 0.037

EBP (UniProt Q15125)
Chain of UniProt Q15125 (Q15125 whole entry, looked up): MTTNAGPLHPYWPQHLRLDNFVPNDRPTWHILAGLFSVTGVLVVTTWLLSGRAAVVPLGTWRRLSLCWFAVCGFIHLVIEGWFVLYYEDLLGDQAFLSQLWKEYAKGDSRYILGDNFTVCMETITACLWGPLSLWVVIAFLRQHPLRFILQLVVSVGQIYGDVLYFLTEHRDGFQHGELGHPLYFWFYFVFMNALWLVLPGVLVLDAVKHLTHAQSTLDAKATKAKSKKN
inactive: vemurafenib 0.056 | [1] 0.024 | barasertib 0.069 | [2] 0.071 | volasertib 0.038 | [3] -0.024 | [4] -0.354 | [5] 0.044 | saracatinib 0.135 | sotrastaurin -0.103 | alvocidib -0.003 | Tubastatin A 0.004 | [6] 0.087 | defactinib 0.028 | encorafenib 0.005 | [8] -0.016 | alisertib -0.036 | [9] 0.048 | gefitinib 0.04
active: [7] 0.291

GGT7 (UniProt Q9UJ14)
Chain of UniProt Q9UJ14 (Q9UJ14 whole entry, looked up): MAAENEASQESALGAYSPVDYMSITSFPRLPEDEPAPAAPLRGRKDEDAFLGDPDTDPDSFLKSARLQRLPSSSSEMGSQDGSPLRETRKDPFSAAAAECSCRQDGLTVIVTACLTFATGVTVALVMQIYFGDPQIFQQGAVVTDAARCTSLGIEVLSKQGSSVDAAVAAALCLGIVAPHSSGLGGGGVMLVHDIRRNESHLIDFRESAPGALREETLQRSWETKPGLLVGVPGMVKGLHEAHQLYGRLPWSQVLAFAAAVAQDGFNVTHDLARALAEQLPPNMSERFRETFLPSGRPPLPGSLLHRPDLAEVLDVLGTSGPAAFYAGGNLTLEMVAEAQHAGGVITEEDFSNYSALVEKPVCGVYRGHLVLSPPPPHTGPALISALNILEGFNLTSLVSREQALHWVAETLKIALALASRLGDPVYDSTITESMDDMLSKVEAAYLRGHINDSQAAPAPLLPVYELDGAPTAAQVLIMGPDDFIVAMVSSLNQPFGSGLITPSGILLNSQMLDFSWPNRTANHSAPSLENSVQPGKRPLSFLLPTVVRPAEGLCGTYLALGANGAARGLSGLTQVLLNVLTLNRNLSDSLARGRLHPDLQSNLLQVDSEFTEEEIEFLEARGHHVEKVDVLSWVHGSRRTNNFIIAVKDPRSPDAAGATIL
inactive: vemurafenib 0.003 | [1] 0.029 | barasertib 0.007 | [2] 0.037 | volasertib -0.014 | [3] -0.014 | [4] -0.003 | [5] 0.027 | saracatinib 0.097 | sotrastaurin 0.032 | alvocidib -0.013 | Tubastatin A 0.076 | [6] 0.008 | defactinib 0.066 | [7] 0.079 | encorafenib 0.078 | [8] -0.065 | alisertib -0.015 | [9] 0.044 | gefitinib 0.055

FIG4 (UniProt Q92562)
Chain of UniProt Q92562 (Q92562 whole entry, looked up): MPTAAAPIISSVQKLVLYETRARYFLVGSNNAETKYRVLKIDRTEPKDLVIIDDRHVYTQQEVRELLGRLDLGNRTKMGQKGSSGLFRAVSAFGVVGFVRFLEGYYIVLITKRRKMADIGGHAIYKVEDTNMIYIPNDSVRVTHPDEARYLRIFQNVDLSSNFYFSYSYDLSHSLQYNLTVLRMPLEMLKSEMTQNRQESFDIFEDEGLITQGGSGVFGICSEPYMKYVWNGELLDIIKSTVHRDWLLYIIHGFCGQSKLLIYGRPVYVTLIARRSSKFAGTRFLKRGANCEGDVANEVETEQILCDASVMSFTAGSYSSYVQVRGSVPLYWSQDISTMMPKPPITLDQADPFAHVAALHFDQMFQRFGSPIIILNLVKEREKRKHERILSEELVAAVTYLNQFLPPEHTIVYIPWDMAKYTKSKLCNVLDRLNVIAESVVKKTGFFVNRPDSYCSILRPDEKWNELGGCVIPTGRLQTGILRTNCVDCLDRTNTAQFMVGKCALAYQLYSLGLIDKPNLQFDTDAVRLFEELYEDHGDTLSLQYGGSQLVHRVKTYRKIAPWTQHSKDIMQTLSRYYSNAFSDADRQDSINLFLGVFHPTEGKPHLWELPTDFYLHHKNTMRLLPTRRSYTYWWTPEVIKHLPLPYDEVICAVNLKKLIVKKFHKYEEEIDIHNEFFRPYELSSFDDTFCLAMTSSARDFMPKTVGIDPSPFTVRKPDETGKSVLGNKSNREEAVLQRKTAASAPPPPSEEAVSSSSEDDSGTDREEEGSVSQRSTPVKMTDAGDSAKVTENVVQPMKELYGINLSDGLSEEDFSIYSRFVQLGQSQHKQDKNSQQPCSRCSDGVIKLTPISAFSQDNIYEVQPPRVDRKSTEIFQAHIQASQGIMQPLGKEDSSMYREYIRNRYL
inactive: vemurafenib 0.107 | [1] 0.071 | barasertib -0.085 | [2] -0.201 | volasertib -0.012 | [3] -0.045 | [4] 0.104 | [5] -0.012 | saracatinib 0.032 | sotrastaurin 0.092 | alvocidib -0.106 | Tubastatin A 0.012 | [6] -0.004 | defactinib -0.039 | [7] -0.016 | encorafenib 0.064 | [8] 0.037 | alisertib -0.145 | [9] 0.079 | gefitinib 0.148

EDC3 (UniProt Q96F86)
Chain of UniProt Q96F86 (Q96F86 whole entry, looked up): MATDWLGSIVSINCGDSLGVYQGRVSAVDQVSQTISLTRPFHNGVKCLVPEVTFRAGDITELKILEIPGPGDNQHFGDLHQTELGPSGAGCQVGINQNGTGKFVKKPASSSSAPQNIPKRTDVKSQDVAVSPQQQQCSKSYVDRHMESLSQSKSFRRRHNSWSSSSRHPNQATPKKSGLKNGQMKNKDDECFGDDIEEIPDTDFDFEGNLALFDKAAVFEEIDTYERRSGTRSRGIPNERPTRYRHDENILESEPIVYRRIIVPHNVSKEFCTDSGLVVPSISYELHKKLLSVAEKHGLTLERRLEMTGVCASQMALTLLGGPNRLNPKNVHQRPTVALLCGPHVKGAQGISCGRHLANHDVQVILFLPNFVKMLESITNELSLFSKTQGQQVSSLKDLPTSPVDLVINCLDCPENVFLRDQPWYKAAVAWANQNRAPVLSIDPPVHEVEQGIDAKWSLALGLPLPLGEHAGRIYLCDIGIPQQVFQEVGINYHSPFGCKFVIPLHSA
inactive: vemurafenib -0.011 | [1] 0.019 | barasertib -0.01 | [2] 0.066 | volasertib -0.016 | [3] -0.012 | [4] -0.017 | [5] -0.043 | saracatinib 0.006 | sotrastaurin 0.018 | alvocidib -0.045 | Tubastatin A -0.1 | [6] 0.003 | defactinib 0.009 | [7] 0.038 | encorafenib 0.019 | [8] -0.071 | alisertib 0.025 | [9] -0.02 | gefitinib -0.042

Source: the supplement of paper PMC10849652
